Activity calls are given as the source filed them.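 How the source made its calls: active means primary screen hit whose calcium fluorescence ratio, in both repeats, exceeds the weak agonist control mean by 3 SD; inactive means the rest.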
Each compound was assayed on TRPC4 beta (transient receptor potential cation channel C4), mouse (assay: potentiation of DAMGO EC20 TRPC4 response – cell-based, Fluo-4, HEK293 TRPC4beta/mu-opioid, confirmation (AID 2555)). Settings: DAMGO EC20, Fluo-4 calcium flux, at 10 µM; hits give high values.

| Structure (SMILES) | potentiation | outcome |
| --- | --- | --- |
| CC(C)C(=O)N1CCN(c2nc(-c3ccccc3)c3c(c2C#N)CCCC3)CC1 | 26% (active) |  |
| CC(=O)n1cc([C@@H]2C=C(C(=O)NCc3ccccc3)O[C@H](OCc3ccc(CO)cc3)C2)c2ccccc21 |  | inactive |
| CCN1CCN(c2nc(N)c([N+](=O)[O-])c(Nc3ccc(C)c(C)c3)n2)CC1 |  | inactive |
| CN1/C(=C\C=[N+](C)c2ccccc2)C(C)(C)c2ccccc21 |  | inactive |
| COc1cc(NC(=O)C(C)Oc2ccccc2)cc(OC)c1 (stereo not drawn) |  | inactive |
| CCCCc1ccc(NC(=O)CSc2nnc(C)c(=O)n2N)cc1 | 14% (active) |  |
| O=C(COc1ccc(Br)cc1Cl)c1ccc[nH]1 |  | inactive |
| Clc1cc(/C=N\NC2=NCCN2)cc(Cl)n1 |  | inactive |
| Cc1cc(OCC(=O)N2CCCC2)cc(C)c1Cl |  | inactive |
| CCOC(=O)CC(NS(=O)(=O)c1ccc(OC)c(C)c1)c1cccc([N+](=O)[O-])c1 (stereo not drawn) |  | inactive |
| O=C(COc1coc(CN2CCN(c3ccccc3F)CC2)cc1=O)Nc1ccccc1 |  | inactive |
| CN(C)CCCNC(=O)/C=C/c1ccc(OCc2c(F)cccc2Cl)cc1 |  | inactive |
| CC(C)c1cccc(OCCCCN(C)C)c1 | 20% (active) |  |
| CNc1oc(-c2ccccc2Cl)nc1P(=O)(c1ccccc1)c1ccccc1 |  | inactive |
| Cc1ccc(C(=O)C[n+]2cccc3cc(C)ccc32)cc1 |  | inactive |
| CCCN1CCN(C(=S)NCc2ccc(Cl)cc2)CC1 | 8% (active) |  |
| CC(=O)Nc1nc(-c2ccc3c(c2)CCN3C(=O)C2CC2)c(C)s1 |  | inactive |
| COC(=O)c1ccccc1NC(=O)CCC(=O)N1CC(C)Oc2ccc(C)cc21 (stereo not drawn) |  | inactive |
